Assay [1] is described as follows: APR_HepG2_P-H2AX_72hr: Apredica 72-hour HepG2 Assay for H2AX Phosphorylation (AID 2282916).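 Further: phospho-histone H2A.x immunostain intensity per cell marking DNA damage.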 To be noted: imaging, actives raise or lower the signal. The procedure, abridged: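 HepG2 cells treated 72 h at 0.39–200 uM, 0.5% DMSO final, duplicates. Formaldehyde-fixed, Triton-permeabilised, immunostained for phospho-H2A.x with Hoechst; fluorescence imaged at 20x, bidirectional fit versus DMSO.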

The nature of assay [2]: APR_HepG2_MitoMembPot_72hr: Apredica 72-hour HepG2 Assay for Mitochondrial Membrane Potential (AID 2282917). To be noted: imaging, actives raise or lower the signal. Put shortly:
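HepG2 cells dosed 72 hr with compound at 0.39–200 uM in duplicate, 0.5% v/v DMSO final. Mitochondria stained with 250 nM MitoTracker Red CMXRos for 30 min before formaldehyde fixation, imaged by high-content fluorescence; bidirectional fit versus DMSO.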

Assay [3] can be described thus: APR_HepG2_MitoticArrest_72hr: Apredica 72-hour HepG2 Assay for Mitotic Arrest (AID 2282918). To be noted: high-content imaging, actives raise or lower the signal. Put shortly:
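HepG2, 72 hr exposure, 0.39–200 uM in duplicate, 0.5% v/v DMSO final. Formaldehyde-fixed, Triton-permeabilized, anti-phospho-histone H3/FITC plus Hoechst. ArrayScan imaging at 20x; curves fit bidirectionally against DMSO baseline.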

Assay [4] is described as follows: APR_HepG2_MicrotubuleCSK_72hr: Apredica 72-hour HepG2 Assay for Microtubule CSK Stabilty (AID 2282919). To be noted: HepG2 microtubule cytoskeleton, high-content imaging, actives raise or lower the signal. Put shortly:
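HepG2 cells were exposed 72 hr to compound at 0.39–200 uM in duplicate (0.5% DMSO final), then fixed and permeabilized. Alpha-tubulin immunofluorescence was imaged by high-content microscopy, with bidirectional fitting against DMSO and taxol as positive control.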

Assay [5] in a line: APR_HepG2_P-H2AX_24hr: Apredica 24-hour HepG2 Assay for H2AX Phosphorylation (AID 2282920). To be noted: high-content imaging, actives raise or lower the signal. The procedure, abridged:
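HCS fluorescence imaging of phospho-H2A.x immunostain (with Hoechst 33342 nuclear counterstain) in HepG2 after 24 hr compound exposure; 10 concentrations, 0.39–200 uM, duplicate wells, 0.5% v/v DMSO. Gain or loss of signal fitted relative to DMSO baseline.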

A short description of assay [6]: APR_HepG2_StressKinase_72hr: Apredica 72-hour HepG2 Assay for Stress Kinase (AID 2282921). To be noted: HepG2 stress kinase (phospho-c-Jun) imaging, actives raise or lower the signal. Put shortly: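 HepG2 cells treated 72 hr with 0.39–200 uM compound, 0.5% v/v DMSO, duplicate wells. After formaldehyde fixation and Triton permeabilization, stained with anti-phospho-c-Jun (1:500) and Cy3 secondary, imaged at 20x. Fitted in both directions against DMSO.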

Assay [7] in a line: APR_HepG2_StressKinase_24hr: Apredica 24-hour HepG2 Assay for Stress Kinase (AID 2282922). To be noted: HepG2 stress kinase (phospho-c-Jun) imaging, actives raise or lower the signal. Put shortly: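 HepG2 cells exposed 24 h to 0.39–200 uM compound in duplicate (0.5% v/v DMSO final). Cells fixed in 3.7% formaldehyde, permeabilized and immunostained for phospho-c-Jun; read by high-content fluorescence imaging, fitted bidirectionally against DMSO.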

Assay [8] is described as follows: APR_HepG2_p53Act_72hr: Apredica 72-hour HepG2 Assay for p53 Activation (AID 2282923).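 Further: average cellular p53 protein immunofluorescence intensity in HepG2 cells.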 To be noted: high-content imaging, actives raise or lower the signal. Put shortly: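 HepG2 cells exposed 72 h to 0.39–200 uM in 0.5% DMSO, duplicates. Fixed, permeabilized cells immunostained for p53 (Cy5) with Hoechst; imaged at 20x, fluorescence analyzed bidirectionally against DMSO.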

Assay [9] is described as follows: APR_HepG2_MitoMass_72hr: Apredica 72-hour HepG2 Assay for Mitochondrial Mass (AID 2282924).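 Further: MitoTracker Red CMXRos stain intensity per cell imaged as mitochondrial mass.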 To be noted: high-content imaging, actives raise or lower the signal. Put shortly: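 HepG2 cells dosed 72 hr at 0.39–200 uM (0.5% DMSO), in duplicate. MitoTracker Red CMXRos 250 nM loaded 30 min before formaldehyde fixation; high-content fluorescence imaging, bidirectional fit versus DMSO.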

Assay [10] is described as follows: APR_HepG2_NuclearSize_72hr: Apredica 72-hour HepG2 Assay for Nuclear Size (AID 2282925). To be noted: high-content imaging, actives raise or lower the signal. The procedure, abridged: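 HepG2 cells dosed 72 h at 0.39–200 uM (10 concentrations, duplicate) in 0.5% v/v DMSO final. Fixed, Hoechst 33342-stained nuclei imaged; nuclear diameter measured by automated image analysis. Bidirectional fit versus DMSO.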

As a reminder, the AC50 is the concentration at which the activity in the assay is half-maximal.

Activity calls are given as the source filed them. How the source made its calls: active means hit-call score of the fitted dose curve at least 0.9, where 1 is the maximum; inactive means score below 0.9.

For the compound `COP(=O)(OC)C(O)C(Cl)(Cl)Cl` (stereo not given), the outcome in [1], in assay [2], in assay [3], in [4], in assay [6] and in [7] was inactive. Moreover, the compound was classed as inactive in [9] and in assay [10]. For the same compound, the concentration at half-maximal activity (AC50) in [5] is 100 µM (active); in [8], 113 µM (active).

Take `CSc1nnc(C(C)(C)C)c(=O)n1N`: the result in assay [1], in assay [2], in assay [3], in [4], in assay [5] and in assay [6] was inactive. For the same compound, the compound was classed as inactive in assay [7], in [8], in [9] and in assay [10].

For `CNC(=O)ON=C(SC)C(=O)N(C)C`, the compound was called inactive in assay [1], in assay [2], in assay [3], in [4], in [5] and in assay [6]. For the same compound, the compound was classed as inactive in [7], in assay [8] and in assay [10]. Also, the AC50 in assay [9] was 87.8 µM (active).

With `CCC(=O)Nc1ccc(Cl)c(Cl)c1`, the call in assay [1], in assay [2], in assay [3], in assay [4], in assay [5] and in assay [6] was inactive. For the same compound, the compound was classed as inactive in [7], in assay [8], in assay [9] and in [10].

For the compound `C[N+]1(C)CCCCC1`, the compound was classed as inactive in assay [1], in assay [2], in [3], in [4], in [5] and in assay [6]. Also, the compound was classed as inactive in assay [7], in [8], in assay [9] and in assay [10].

In the case of `CCOP(=S)(OCC)OC(Cl)C(Cl)(Cl)Cl` (stereo not given), the outcome in assay [1], in assay [2], in [3], in assay [5], in assay [6] and in assay [7] was inactive. For the same compound, the result in assay [8], in assay [9] and in assay [10] was inactive. The AC50 in [4] was 109 µM (active).

On to `CNc1cnn(-c2cccc(C(F)(F)F)c2)c(=O)c1Cl`, for which the compound was classed as inactive in assay [1], in assay [2], in assay [3], in assay [4], in assay [5] and in assay [6]. Further, the call in assay [7], in assay [8], in [9] and in assay [10] was inactive.

`CNC(=O)Oc1cccc2c1OC(C)(C)O2`: the concentration at half-maximal activity (AC50) in assay [1] was 97 µM (active); in assay [5], 99.4 µM (active); in assay [9], 56.7 µM (active). Further, the call in [2], in assay [3], in assay [4], in assay [6], in assay [7] and in assay [8] was inactive. Further, in assay [10], the outcome was inactive.

Turning to `CC(COc1ccc(Oc2ccccc2)cc1)Oc1ccccn1` (stereo not given), the compound was classed as inactive in [1], in assay [2], in assay [3], in [5], in [6] and in assay [7]. For the same compound, the compound was called inactive in assay [8], in [9] and in assay [10]. The AC50 in assay [4] was 82.3 µM (active).

Take `CCCSP(=O)(OCC)Oc1ccc(Br)cc1Cl` (stereo not given): the compound was classed as inactive in assay [1], in [2], in assay [3], in assay [5], in assay [6] and in [7]. The compound was classed as inactive in [8], in assay [9] and in assay [10]. For the same compound, the concentration at half-maximal activity (AC50) in assay [4] is 113 µM (active).

Consider `CN(C)C(=O)Nc1cccc(C(F)(F)F)c1`, for which the result in [1], in [2], in [3], in assay [4], in assay [5] and in [6] was inactive. For the same compound, the compound was called inactive in [7], in assay [8], in [9] and in assay [10].

For the compound `CC(C)[C@H](C(=O)O[C@H](C#N)c1cccc(Oc2ccccc2)c1)c1ccc(Cl)cc1`, the compound was classed as inactive in [1], in assay [2], in assay [3], in [4], in assay [5] and in assay [6]. For the same compound, the compound was classed as inactive in assay [7], in [8], in assay [9] and in assay [10].

Take `COc1cc(OC)nc(Sc2cccc(Cl)c2C(=O)O)n1`: the compound was classed as inactive in [1], in assay [2], in assay [3], in assay [4], in [5] and in assay [6]. Also, the compound was called inactive in assay [7], in [8], in assay [9] and in assay [10].

`CC1=NNC(=O)N(/N=C/c2cccnc2)C1`: the result in assay [1], in assay [2], in [3], in assay [4], in [5] and in assay [6] was inactive. Moreover, the outcome in assay [7], in [8], in [9] and in assay [10] was inactive.

`CN1COCN(Cc2cnc(Cl)s2)C1=N[N+](=O)[O-]`: the call in assay [1], in assay [2], in assay [3], in assay [4], in assay [5] and in assay [6] was inactive. Moreover, the call in [7], in assay [8], in assay [9] and in [10] was inactive.

For the compound `COP(=O)(OC)SCn1c(=O)oc2cc(Cl)cnc21`, the AC50 in [1] is 53.8 µM (active); in assay [3], 68.3 µM (active); in assay [4], 56.3 µM (active); in assay [6], 26.3 µM (active). Also, the compound was classed as inactive in assay [2], in assay [5], in assay [7], in assay [8], in assay [9] and in assay [10].

As for `CCC(=NOC/C=C/Cl)C1=C(O)CC(C2CCOCC2)CC1=O` (stereo not given), the compound was classed as inactive in assay [1], in [2], in assay [3], in assay [4], in assay [5] and in [6]. Also, the compound was called inactive in [7], in assay [8], in [9] and in assay [10].
